Where “and” joins values, the source holds several entries; their conditions need not be identical. Equal entries are not always repeated. Some compounds were tested as several samples or in several runs, with calls that do not always agree. Calls of active or inactive are those of the source. Rule for the calls: active = hit-call score of the fitted dose curve at least 0.9, where 1 is the maximum; inactive = score below 0.9.

Read-out in the test: Monokine induced gamma interferon (MIG), CXCL9 (gene 4283)
The test is described as follows: BSK_BE3C_MIG: BioMAP Diversity Plus: BE3C Assay for Monokine induced gamma interferon (MIG) Biomarker Activity (AID 2283035). Conditions: primary human bronchial epithelial cells; actives raise or lower the signal. The method, then: BSK_BE3C is a cell-based, multiplexed-readout assay that uses bronchial epithelial cell, a human lung primary cell, with measurements taken at 24 hours after chemical dosing in a 96-well plate.BSK_BE3C_MIG is an assay component measured in the BSK_BE3C assay. It measures MIG antibody related to regulation of gene expression using ELISA technology.Data from the assay component BSK_BE3C_MIG was analyzed into 1 assay endpoint. This assay endpoint, BSK_BE3C_MIG, was analyzed with bidirectional fitting relative to DMSO as the negative control and baseline of activity. Using a type of binding reporter, gain or loss-of-signal activity can be used to understand changes in the signaling as they relate to the gene CXCL9. Furthermore, this assay endpoint can be referred to as a primary readout, because this assay has produced multiple assay endpoints where this one serves a signaling function. To generalize the intended target to other relatable targets, this assay endpoint is annotated to the cytokine intended target family, where the subfamily is chemotactic factor.
The levels of cell surface (or secreted, indicated by the prefix "s") biomarker endpoints were measured by ELISA. Overt cytotoxicity to cells in confluent adherent cultures (all systems other than the BT system) was assessed by measuring total protein levels using sulforhodamine B (SRB) staining in parallel cultures at the time of biomarker measurements, indicated as SRB endpoints. For proliferation assays for adherent cell types, individual cell types are cultured at sub-confluence and relative cell numbers quantified by SRB staining at time points optimized for each system (48 h: 3C and CASM3C systems; 72 h: BT and HDF3CGF systems; 96 h: SAg system). SRB was performed by staining cells with 0.1% SRB after fixation with 10% TCA and reading wells at 560 nm.Viability and proliferation of PBMC (T cells) was quantified by Alamar Blue reduction for the SAg and BT systems. For PBMC viability (referred to as PBMC Cytotoxicity within the assay endpoint names), cells were plated (75,000/well in a 96-well plate) and then chemical samples added for 1 h before addition of activators, SEB and TSST-1 (20 ng/mL final concentration each). Cells were incubated for 90 h. Then, Alamar Blue (20 uL/well) (Invitrogen, Cat DAL1100) was added for 6 h, and the plates were read with a fluorescence microplate reader at 546/580 nm (excitation/emission). For PBMC proliferation, cells were plated and activated as above but incubated for only 16 h prior to addition of Alamar Blue. Plates were read after 6 h.
For `CCC[CH2][Sn]([Cl])([CH2]CCC)[CH2]CCC`, the AC50 was 162 nM (active). For the compound `COP(=S)(OC)SCN1C(=O)c2ccccc2C1=O`, the outcome was inactive. As for `COC(=O)Nc1nc2ccccc2[nH]1`, the result was inactive. Same read-out and setting: then `CC(C)(C)C(O)(CCc1ccc(Cl)cc1)Cn1cncn1` (stereo not given), with “inactive”; and `CCOc1cccc(C2(N3CCN(c4ccccc4)CC3)CCC(C)CC2)c1` (stereo not given), with “inactive”; and `Nc1ccc(N=Nc2ccccc2)cc1`, with “inactive”. Still for that read-out and setting: for `CCCCOC(=O)c1ccccc1C(=O)OCc1ccccc1` the value was “inactive”; for `OCCCl`, “inactive”; for `Cc1ccc(N)c(N)c1`, “inactive”. For the compound `Nc1cc(Cl)cc(C(=O)O)c1Cl`, the outcome was inactive. On to `CNC(=O)Oc1cccc2c1OC(C)(C)C2`, for which the result was inactive. As to `CCNS(=O)(=O)C(F)(F)C(F)(F)C(F)(F)C(F)(F)C(F)(F)C(F)(F)C(F)(F)C(F)(F)F`, the AC50 was 44.4 µM (active) and 29.5 µM (active); the outcome was inactive. Consider `CO[C@@H]1[C@H](OC(=O)NC(=O)CCl)CC[C@]2(CO2)[C@H]1[C@@]1(C)O[C@@H]1CC=C(C)C`, for which the outcome was inactive. In the case of `Cc1ccc(N)cc1`, the result was inactive. Still for that read-out and setting: for `CCOC(=O)[C@]1(c2ccccc2)Oc2ccccc2[C@@H]1N` the value was “inactive”. For the compound `c1ccc2c(c1)oc1ccccc12`, the result was inactive. For `[Cl-].[Cl-].[Hg+2]`, the AC50 was 36500 nM (active). Regarding `COC(=O)c1ccccc1N`, the result was inactive. As for `Oc1ccccc1Cl`, the outcome was inactive. Still for that read-out and setting: then `Cc1cc(N=Nc2ccccc2C)ccc1N`, with “inactive”; and `Nc1ccc(Cl)cc1N`, with “inactive”; and `CCCCCCCCOC(=O)c1ccc(C(=O)OCCCCCCCC)c(C(=O)OCCCCCCCC)c1`, with “inactive”.

As to `Nc1ccc(Cc2ccc(N)cc2)cc1`, the outcome was inactive. On to `Clc1ccc(Cl)c(Cl)c1`, for which the result was inactive. Still for that read-out and setting: for `Cc1cccc(N)c1N` the value was “inactive”. Turning to `O=P(OCCCl)(OCCCl)OCCCl`, the outcome was inactive. With `Clc1ccc(C(c2ccc(Cl)cc2)C(Cl)(Cl)Cl)cc1`, the outcome was inactive. With `CN(C)c1ccccc1`, the result was inactive. In the case of `O=C(Oc1ccc(Br)cc1)N1CCN2CCC1CC2`, the result was inactive.

As for `Cc1ccc([N+](=O)[O-])cc1`, the outcome was inactive. On the same count and under the same terms, then `O=C(Nc1ccccc1)c1ccccc1I`, with “inactive”; and `CC(C)(C)OOC(C)(C)CCC(C)(C)OOC(C)(C)C`, with “inactive”; and `CCCCCOC(=O)c1ccccc1C(=O)OCCCCC`, with “inactive”.

Turning to `[O-][Cl+]O`, the outcome was inactive. With `CC(O)CCO` (stereo not given), the outcome was inactive. The same measure, in the same setting: then `CN(C)[C@@H]1C(=O)C(C(N)=O)=C(O)[C@@]2(O)C(=O)C3=C(O)c4c(O)cccc4[C@@](C)(O)[C@H]3C[C@@H]12`, with “inactive”; and `c1ccc(N=Nc2ccccc2)cc1`, with “inactive”; and `CCCCC(CC)COC(=O)c1ccc(C(=O)OCC(CC)CCCC)c(C(=O)OCC(CC)CCCC)c1` (stereo not given), with “inactive”. Same read-out and setting: then `ClCCOCCCl`, with “inactive”.

These data come from PubChem BioAssay (EPA / NIEHS).
